# PubChem BioAssay (EPA / NIEHS)
# More than one record can exist for a structure, and the calls need not agree. Active and inactive are the calls of the source. Rule for the calls: active = hit-call score of the fitted dose curve at least 0.9, where 1 is the maximum; inactive = score below 0.9.
# Read-out: cysteine-aspartic acid protease (CASP8), CASP8 (gene 841)
# Experiment: LTEA_HepaRG_CASP8: Life Technologies and Expression Analysis (LTEA) Assay for cysteine-aspartic acid protease (CASP8) using HepaRG (AID 2283480)
# Details: mRNA level, 48 h; actives raise or lower the signal
# Method: LTEA_HepaRG is a cell based, multiplexed-readout assay that uses HepaRG, a human liver cell line, with measurements taken at 48 hours after chemical dosing on a 96-well plate.LTEA_HepaRG_CASP8 is one of 102 assay component(s) measured in the LTEA HepaRG cell culture assay. It is a marker of Cell proliferation, survival, death.Data from the assay component LTEA_HepaRG_CASP8 was analyzed into 1 endpoint. This assay endpoint, LTEA_HepaRG_CASP8, was analyzed with bidirectional fitting relative to DMSO as the negative control and baseline of activity. Using a type of inducible reporter, measures of mRNA induction for gain or loss-of-signal activity can be used to understand regulation of transcription factor activity. To generalize the intended target to other relatable targets, this assay endpoint is annotated to the protease intended target family, where the subfamily is cysteine protease.
# A total of 1060 chemcials from the ToxCast library were tested in eight-point concentration-response experiments. Cell culture and cytotoxicity assays were conducted at Thermo Fisher Scientific's Custom Services facility (Madison, WI). A single lot of human HepaRG cells (Thermo Fisher Scientific, Frederick, MD) was used for the cell culture experiments. 96-well format collagen type I coated plates of human HepaRG cells were prepared using established methods. Briefly, cryopreserved HepaRG cells were thawed, plated at a density of approximately 100,000 cells/well in HepaRG Thaw, Plate, and General Purpose media (HPRG770, Thermo Fisher Scientific), and incubated for 48 hours. 0.5% DMSO was selected as vehicle control to balance the requisite need of DMSO in HepaRG cultures to maintain differentiation (for example, baseline metabolism, proportions of hepatocytes vs. cholangiocytes), while enabling further hepatic receptor pathway activation (for example, PXR and CAR) in response to chemical exposure. 48 hours after plating, the culture medium was replaced with HepaRG Serum-Free Incudtion Media. Cells were exposed to each test chemical in duplicate and maintained in CO2 incubators for another 48 hours. Chemical plates were thawed to room temperature and 200x concentrations of treatment groups were prepared. 8-point conentration-reponse curves were made with the highest exposure at 100 uM, followed by half-log dilutions, all in 0.5% DMSO. Each test plate contained variouse controls, induction positive controls (1mM phenobarbital), cytotoxicity positive controls ([…] aflatoxin B1), vehicle controls (0.5% DMSO), and total lysis controls (0.5% DMSO). Cell morphology images were taken using an Essen IncuCyte FLR automated microscope, with six 96-well plates imaged in about 24 minutes. Images were captured and exported and JPEG files. Spent culture media was transfered to black-well plates for the LDH assay, and remaining media was sorted at -80 C for later use. Cells were treated with RLT buffer and frozen until shipped for gene expression analysis. Total RNA was isolated from the cell suspension in 75 uL of Buffer RLT (Qiagen, Germantown, MD 20874) by Quintiles/Expression Analysis (Durham, NC) using a custom isolation procedure. Total RNA from each plate well was transferred to a preamplification plate. Fluidigm's 96.96 Dynamic ArrayTM (Fluidigm, Amsterdam, the Netherlands) technology was used for gene expression analyses by quantitative reverse transcription polymerase chain reaction (qRT-PCR, performed by Quintiles/Expression Analysis, Durham, NC)89. Standard TaqManTM Assays (Applied Biosystems/ThermoFisher Scientific, Foster City, CA) were used to assess the expression of 93 genes selected based on their selectivity and sensitivity to important hepatic receptors known to be modulated by environmental chemicals; importance in human hepatocyte functionality; and hepatotoxicity. […]
Structure (SMILES),AC50,outcome
CC(C)(C)C(O)/C(=C\c1ccc(Cl)cc1Cl)n1cncn1 (stereo not given),80.6 µM (active),–
COP(=S)(OC)Oc1ccc(SC)c(C)c1,–,inactive
O=C(NC(=O)c1c(F)cccc1F)Nc1ccc(OC(F)(F)C(F)OC(F)(F)F)c(Cl)c1 (stereo not given),–,inactive
ClC1C(Cl)C(Cl)C(Cl)C(Cl)C1Cl (stereo not given),–,inactive
CCOC1Oc2ccc(OS(C)(=O)=O)cc2C1(C)C (stereo not given),–,inactive
Oc1ccc(Cl)cc1Cc1ccccc1,–,inactive
CNC(=O)Oc1ccccc1OC(C)C,–,inactive
CNC(=O)Oc1cccc(N=CN(C)C)c1,–,inactive
CC(C)OC(=O)Nc1cccc(Cl)c1,–,inactive
CC[C@H](C)[C@H]1O[C@]2(C=C[C@@H]1C)C[C@@H]1C[C@@H](C/C=C(\C)[C@@H](O[C@H]3C[C@H](OC)[C@@H](O[C@H]4C[C@H](OC)[C@@H](O)[C@H](C)O4)[C@H](C)O3)[C@@H](C)/C=C/C=C3\CO[C@@H]4[C@H](O)C(C)=C[C@@H](C(=O)O1)[C@]34O)O2 (tested in a mixture with another compound),–,inactive
COP(=S)(OC)Oc1ccc([N+](=O)[O-])cc1,–,inactive
C[C@H]1[C@H](c2ccc(Cl)cc2)SC(=O)N1C(=O)NC1CCCCC1,–,inactive
CNC(=O)/C=C(\C)OP(=O)(OC)OC,–,inactive
O=C(O)CCCOc1ccc(Cl)cc1Cl,–,inactive
CCCN(CCC)c1c([N+](=O)[O-])cc(C(F)(F)F)cc1[N+](=O)[O-],–,inactive
O=S(=O)(O)C(F)(F)C(F)(F)C(F)(F)C(F)(F)C(F)(F)C(F)(F)C(F)(F)C(F)(F)F,34.5 µM (active),inactive
CCc1ccc(C(=O)NN(C(=O)c2cc(C)cc(C)c2)C(C)(C)C)cc1,–,inactive
CCC(C)(NC(=O)c1cc(Cl)c(C)c(Cl)c1)C(=O)CCl (stereo not given),89.8 µM (active),–
CCN(CC)C(=O)SCc1ccc(Cl)cc1,–,inactive
Oc1cc(Cl)ccc1Oc1ccc(Cl)cc1Cl,–,inactive

Structure (SMILES),AC50,outcome
CC1(C)C(C=C(Cl)Cl)C1C(=O)OC(C#N)c1ccc(F)c(Oc2ccccc2)c1 (stereo not given),–,inactive
O=[N+]([O-])/N=C1\NCCN1Cc1ccc(Cl)nc1,–,inactive
O=C(O)C(F)(F)C(F)(F)C(F)(F)C(F)(F)C(F)(F)C(F)(F)C(F)(F)F,–,inactive
OCCOc1ccccc1,–,inactive
CC(C)(C)C(O)C(Oc1ccc(Cl)cc1)n1cncn1 (stereo not given),–,inactive
N#Cc1c(Cl)c(Cl)c(Cl)c(C#N)c1Cl,–,inactive
O=C1c2ccccc2C(=O)N1SC(Cl)(Cl)Cl,–,inactive
COP(=O)(OC)OC=C(Cl)Cl,–,inactive
CCOCN(C(=O)CCl)c1c(C)cccc1CC,–,inactive
N#CN,–,inactive
C#CCN1C(=O)COc2cc(F)c(N3C(=O)C4=C(CCCC4)C3=O)cc21,–,inactive
CCC(C)(C)C(=O)OC1=C(c2ccc(Cl)cc2Cl)C(=O)OC12CCCCC2,–,inactive
CC(C)N(C(=O)COc1nnc(C(F)(F)F)s1)c1ccc(F)cc1,–,inactive
CC1(c2ccc(Oc3ccccc3)cc2)OC(=O)N(Nc2ccccc2)C1=O (stereo not given),11.7 µM (active),–
CCC(C)Nc1c([N+](=O)[O-])cc(C(C)(C)C)cc1[N+](=O)[O-] (stereo not given),–,inactive
CNC(=O)CSP(=S)(OC)OC,–,inactive
Cc1[nH]c(=O)n(C(C)(C)C)c(=O)c1Cl,–,inactive
O=C(Nc1ccccc1)Nc1cnns1,–,inactive
O=S1OCC2C(CO1)C1(Cl)C(Cl)=C(Cl)C2(Cl)C1(Cl)Cl (stereo not given),–,inactive
